# Results as given in PubChem BioAssay (NCATS).
# “And” between values parts separate entries of the source, which are not always exact repeats. Identical values can stand only once. Records with an inconclusive call do not appear. The source made the active and inactive calls. Calls follow the shape of the dose curve; as a rule, active = well fitted cell-killing curve with a large enough effect; inconclusive = small, poorly fitted or top-dose-only effect, or effect the other way; inactive = no such curve, though single readings can be large or run the other way.
# Assay: Viability qHTS for spleen associated tyrosine kinase inhibitor (SYKi) drug resistant MV4-11 cells (AID 1963824); also: nearly all actives have a fitted effect of over 35% in size
# Settings: SYKi-resistant MV4-11 viability, CellTiter-Glo, 72 h; series mostly up to 45 µM
# Description: Department of Medicine, Hematology/Oncology
# University Hospital Frankfurt, Germany.
# Trials have shown promising clinical activity of the selective SYK inhibitor entospletinib in patients with high expressing HOXA9/MEIS1 acute leukemias. As the development of resistance mechanisms is a common problem in the use of targeted drugs, we performed a chemical library screen to identify drug sensitivities in SYK inhibitor resistant AML cells. […] Glucocorticoids are potent immunosuppressants which work in part by inhibiting the transcription of cytokine genes.
# Described herein is a viability screen to look for activity in the SYK inhibitor drug resistant cell line against four NCATS compound libraries (MIPE 5.0, NPC, NPACT, and Kinase) totaling 11372 compounds. Active hits were reacquired for confirmation and further secondary assay testing.
# SEQUENCE No. (e.g., 1, 2, 3, etc.); […] (e.g., Cells, Incubation, Reagent, etc.); VALUE; DESCRIPTION.
# 1; Media; 2uL; white, solid-bottom Corning assay plate.
# 2; Compounds; 23nL; Echo acoustic dispenser.
# 3; Cell; 5uL; 500 cells per well.
# 4: Incubation; 72hr; 37 C, 5% CO2, 95% humidity.
# 5; Reagent; 3uL; CellTiter-Glo reagent (Promega).
# 6; Incubation; 10min; room temperature.
# 7; Detection; Luminescence; ViewLux plate reader (PerkinElmer).
# NOTES (numbers refer to Sequence numbers above
# 1. Quantitative high-throughput screening (qHTS) of small molecule compounds was conducted on drug resistant SYKi MV4-11 cell line.
# 2. Twenty-three nanoliter of small molecule compounds were added to each assay plates using the Echo acoustic dispenser (Beckman Coulter).
# 3. Cells were seeded into the assay plates at a final density of 500 cells in 5uL of media per well using the Multidrop Combi dispenser.
# 4. Plates were covered with stainless steel gasketed lids and incubated for 72 hours at standard cell culture conditions.
# 5. Viability was assessed by adding 3uL of CellTiter-Glo detection reagent (Promega).
# 6. Plates were covered with gasket lids and incubated for 10 minutes at room temperature.
# 7. Luminescence was measured on a ViewLux plate reader (PerkinElmer).
# Potency is read from the fitted curve at half-maximal effect.
row,SMILES,Potency
1,CN(NC(=O)CC(=O)NN(C)C(=S)c1ccccc1)C(=S)c1ccccc1,46.1 nM (active) and 4.2 nM (active)
2,O=C(Nc1ccc([N+](=O)[O-])cc1Cl)c1cc(Cl)ccc1O,1.16 µM (active) and 742 nM (active)
3,CN(C)Cc1ccc(-c2nc3cccc4c3n2CCNC4=O)cc1,18.4 µM (active)
4,Cc1cc(C)nc(SCC(=O)Nc2ncc(Cc3cccc4ccccc34)s2)n1,10.3 µM (active)
5,CC(=O)O[C@@](C)(C(=O)/C=C/C(C)(C)O)[C@H]1[C@H](O)C[C@@]2(C)[C@@H]3CC=C4[C@@H](C=C(O)C(=O)C4(C)C)[C@]3(C)C(=O)C[C@]12C,0.252 µM (active)
6,CCC1C(=O)OCC1Cc1cncn1C (stereo not given),inactive
7,Cc1cccc(-c2[nH]c(C(C)(C)C)nc2-c2ccc3c(c2)OCO3)n1,1.46 µM (active) and 2.09 µM (active)
8,O=C(NC[C@H](O)CO)c1ccncc1Nc1ccc(I)cc1F,0.166 µM (active)
9,Cc1cccc(CC(=O)N2CCc3c2ccc(-c2cn(C)c4ncnc(N)c24)c3F)n1,2.06 µM (active)
10,O=C(CCl)Nc1cccc(NC2=NS(=O)(=O)c3ccccc32)c1,2.63 µM (active)
11,CCOC(=O)C1=Cc2ccc(C(F)(F)C(F)(F)F)cc2N=C(N)C1,20.6 µM (active)
12,CC(C)(F)CC(NC(c1ccc(-c2ccc(S(C)(=O)=O)cc2)cc1)C(F)(F)F)C(=O)NC1(C#N)CC1 (stereo not given),3.66 µM (active)
13,O=C(Nc1ncc(SCCN2CCCC2)s1)[C@]1(c2ccc(S(=O)(=O)C3CC3)cc2)C[C@H]1C1CCCCC1,8.33 µM (active)
14,C/C=C(/C)C(=O)O[C@H]1C(C)=CC23C(=O)C(C=C(CO)[C@@H](O)[C@]12O)[C@H]1[C@@H](C[C@H]3C)C1(C)C (stereo not given in full),0.0083 µM (active)
15,NC/C=C/C(=O)O,inactive
16,CC1CCC2C(C)(C)C(O)CCC2(C)C12Cc1c(O)cc3c(c1O2)CN=C3N (stereo not given),inactive
17,CCNC(=O)Nc1ccc2ncc(Nc3ccc(C)cc3)nc2n1,inactive
18,CC(/C=C/C1(O)C2(C)COC1(C)CC(=O)C2)O[C@@H]1O[C@H](CO)[C@@H](O)[C@H](O)[C@H]1O (stereo not given in full),inactive
19,CCCn1cc2c(nc(NC(=O)Nc3ccc(OC)cc3)n3nc(-c4ccco4)nc23)n1,inactive
20,O=C1[C@H](O[C@@H]2O[C@H](CO)[C@@H](O)[C@H](O)[C@H]2O)Oc2ccccc2N1O,inactive

row,SMILES,Potency
1,OCc1ccc(-c2nn(Cc3ccccc3)c3ccccc23)o1,4.68 µM (active)
2,COc1ccc2c(c1)CCCC2=O,inactive
3,CN(C(=O)C(Cl)Cl)c1ccc(OC(=O)c2ccco2)cc1,inactive
4,CC1CCC2C(C)(C)CC(C)(CO)C2(O)C1C(=O)O (stereo not given),inactive
5,Cn1c(=O)c2c(ncn2Cc2ccc(C(C)(C)C)cc2)n(C)c1=O,1.16 µM (active)
6,CC(c1c[nH]c2ccccc12)C(O)C(=O)O (stereo not given),inactive
7,NC(=O)C1=CC2C3C=CC2C(OC3=O)O1 (stereo not given),26.6 µM (active)
8,CN(C)CC[C@@H](c1ccc(Cl)cc1)c1ccccn1,inactive
9,C/C(=C\CC[C@@H](C)[C@H]1CC(O)[C@@]2(C)C3CC[C@H]4C(C)(C)[C@@H](OC5OCC(O)C(O)C5OC5OC(CO)C(O)C(O)C5O)CC[C@@]45C[C@@]35CC(O)[C@]12C)C(=O)O (stereo not given in full),inactive
10,CC(C)C[C@@H](C(=O)N[C@@H](Cc1ccc(OCc2ccccc2)cc1)C(=O)NC(C)(C)C)N(C)Cc1ccc(C(C)(C)C)cc1,3.66 µM (active)
11,C/C=C(\C)C(=O)OC1C2(O)CC3=C4CC(=O)OC(c5ccoc5)C4(C)CCC3C(C)(C2=O)C(C(OC(C)=O)C(=O)OC)C1(C)C (stereo not given),4.85 µM (active)
12,Cc1ccccc1C(=O)Nc1ccc(C(=O)N2CCCC(O)c3cc(Cl)ccc32)c(C)c1 (stereo not given),20.9 µM (active)
13,CC(Oc1cc(-n2cnc3ccc(CN4CCN(C)CC4)cc32)sc1C(N)=O)c1ccccc1C(F)(F)F (stereo not given),0.461 µM (active)
14,C[C@@H]1COCCN1c1cc(C2(S(C)(=O)=O)CC2)nc(-c2cccc3[nH]ccc23)n1,0.366 µM (active)
15,CC(=O)O[C@H]1[C@H](Oc2ccccc2COC(=O)C2(O)C=CCCC2=O)O[C@H](CO)[C@@H](O)[C@@H]1O (stereo not given in full),inactive
16,CC1(C)CCCC2(C)C(CO)C3CCC2C31 (stereo not given),inactive
17,Cc1ccc(-c2nn(C(C)(C)CNC(=O)c3ccncc3)c3ncnc(N)c23)cc1,6.61 µM (active)
18,O=C(NO)c1cnc(NC2(c3ccccc3)CC2)nc1,4.17 µM (active)
19,CCC(C(=O)OCCN(CC)CC)c1ccccc1 (stereo not given),inactive
20,C=C(C)C1CCC(C)C12CC(O)C1(C)OC1C2OC(=O)C(N)CCC(=O)O (stereo not given),inactive
